Test results: PubChem BioAssay (NCATS)
Several values for one entry are separate records, joined by “and”; a condition that tells them apart may be missing. Equal values may be shown once. Inconclusive results are not listed. Activity calls are given as the source filed them. Unless noted, the call rests on the fitted dose curve; in most records, active means well fitted curve in the direction sought with a large enough effect; inconclusive means small, poorly fitted or top-dose-only effect, or another doubt; inactive means no such curve, though single readings can be large; an effect the other way counts as inactive or inconclusive.

Columns and labels:
[1] = AP1 Signaling Pathway (AID 357; active means well fitted curve in either direction with a large enough effect, not every such curve was filed as active;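 further: ME-180 reporter cells stimulated with EGF at its EC50 level; on the % scale 0 is the no-effect control and ±100 the full control effect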)
In short: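 First, ME-180 AP-1-bla cells were cultured overnight at 37 °C in low-serum Opti-MEM. Next, titrated compounds with EC50 EGF were incubated 5 hours. Finally, CCF4 was added for 2.5 hours and the 460/530 nm ratio recorded.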

[2] = molecular target: Cytochrome P450 1A2 (Homo sapiens) (UniProt P05177); assay: p450-cyp1a2 (AID 410; calls by dose curve;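 further: -100% = full effect of reference inhibitor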)
Sequence of Cytochrome P450 1A2 (Homo sapiens) (P05177 whole entry, looked up): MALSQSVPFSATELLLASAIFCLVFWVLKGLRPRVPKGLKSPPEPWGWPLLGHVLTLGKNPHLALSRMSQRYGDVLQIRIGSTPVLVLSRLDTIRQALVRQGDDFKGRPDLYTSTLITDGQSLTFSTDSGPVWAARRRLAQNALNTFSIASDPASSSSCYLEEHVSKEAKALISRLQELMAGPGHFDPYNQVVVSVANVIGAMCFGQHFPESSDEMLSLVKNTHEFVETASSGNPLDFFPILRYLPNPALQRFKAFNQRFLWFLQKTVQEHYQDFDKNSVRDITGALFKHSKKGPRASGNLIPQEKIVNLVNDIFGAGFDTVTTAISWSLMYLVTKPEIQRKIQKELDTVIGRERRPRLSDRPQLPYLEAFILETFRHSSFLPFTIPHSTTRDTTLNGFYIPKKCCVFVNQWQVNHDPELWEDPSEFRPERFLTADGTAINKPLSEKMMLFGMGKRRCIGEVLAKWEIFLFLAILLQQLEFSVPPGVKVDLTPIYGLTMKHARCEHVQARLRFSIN
In short: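 20nM CYP1A2, 100uM Luciferin-ME (=Km), 100mM KPO4; cpd 10 min RT; +NADPH regen, 60 min RT; stop/detect 20 min; luminescence. Normalized to furafylline 57 uM = full inhibition.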

[3] = NFAT Signaling Pathway (AID 444; active means well fitted curve in either direction with a large enough effect, not every such curve was filed as active;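 further: carbachol stimulus at about its EC50 of 1 µM final; on the % scale 0 is the no-effect control and ±100 the full control effect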); conditions: Jurkat NFAT-bla M1, carbachol, beta-lactamase ratio, 5 h; at 17.2 µM (top of the series)
In short: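 Read-out: CCF4 FRET ratio (460 nm/530 nm) after 1 h RT dye loading, used for %activity and AC50 from titration series. Cells: Jurkat NFAT-β-lactamase/M1 line, treated with compound plus 1 uM carbachol for 5 h, 37 °C.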

[4] = Stat Signaling Pathway (AID 446; active means well fitted curve in either direction with a large enough effect, not every such curve was filed as active;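 further: ME-180 cervical cancer cells given 40 pM IL-6 alongside compound; SIE-controlled beta-lactamase reporter measured as 460/530 nm FRET emission ratio; on the % scale 0 is the no-effect control and ±100 the full control effect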)
In short: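 Normalization used AC90 stimulation (300 pM IL-6) and AC90 inhibition (125 nM pan-JAK inhibitor at 40 pM IL-6). The underlying signal is SIE-driven beta-lactamase in ME-180 cells after 5 h IL-6 exposure with compound.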

[5] = molecular target: Glucocorticoid receptor (Homo sapiens) (UniProt P04150); assay: GR-GFP Redistribution (AID 450;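 active means compounds whose dose series gives a full or clear partial fitted curve of increased nuclear translocation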; further: potency means the concentration at half of the fitted maximal effect); conditions: U2OS GR-GFP nuclear translocation, laser cytometry, 2 h
Sequence of Glucocorticoid receptor (Homo sapiens) (P04150 whole entry, looked up, the tested form may be a part): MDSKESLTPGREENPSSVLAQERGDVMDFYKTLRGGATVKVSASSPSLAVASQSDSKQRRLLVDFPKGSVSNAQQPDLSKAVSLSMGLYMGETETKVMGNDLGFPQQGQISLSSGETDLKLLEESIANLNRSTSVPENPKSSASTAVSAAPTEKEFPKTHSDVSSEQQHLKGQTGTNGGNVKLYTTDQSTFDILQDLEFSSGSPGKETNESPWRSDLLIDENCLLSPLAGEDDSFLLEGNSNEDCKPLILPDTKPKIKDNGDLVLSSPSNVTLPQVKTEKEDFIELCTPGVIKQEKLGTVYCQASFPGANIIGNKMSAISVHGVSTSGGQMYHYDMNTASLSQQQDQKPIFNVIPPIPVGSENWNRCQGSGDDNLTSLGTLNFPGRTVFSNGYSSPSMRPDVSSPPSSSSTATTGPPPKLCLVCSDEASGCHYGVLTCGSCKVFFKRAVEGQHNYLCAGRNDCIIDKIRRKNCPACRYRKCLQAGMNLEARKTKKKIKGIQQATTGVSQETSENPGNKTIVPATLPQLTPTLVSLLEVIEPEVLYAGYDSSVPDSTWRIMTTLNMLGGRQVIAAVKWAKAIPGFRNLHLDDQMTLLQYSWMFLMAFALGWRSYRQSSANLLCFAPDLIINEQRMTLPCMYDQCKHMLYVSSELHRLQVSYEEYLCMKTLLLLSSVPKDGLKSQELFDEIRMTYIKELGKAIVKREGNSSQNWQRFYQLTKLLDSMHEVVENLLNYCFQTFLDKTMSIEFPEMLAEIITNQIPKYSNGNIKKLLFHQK

[6] = molecular target: Glucocorticoid receptor (Homo sapiens) (UniProt P04150); assay: GR-EFC Redistribution (AID 451; calls by dose curve; further: potency means the concentration at half of the fitted maximal effect); conditions: CHO-K1 GR-EFC translocation, beta-gal luminescence, 2 h
In short: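 Translocation of GR-ED fusion to nuclear EA restores b-gal, read by luminescence after 1 h room-temperature detection. Engineered CHO-K1 biosensor cells, 1,000/well, exposed 2 h at 37 C to titrations up to 46 uM final.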

[7] = molecular target: Mitogen-activated protein kinase 10 (Mus musculus) (UniProt Q61831); assay: JNK3 AlphaScreen Assay (AID 530; active means well fitted curve in either direction with a large enough effect, not every such curve was filed as active;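 further: kinase came from lysate of stimulated human HepG2 cells; signal reports phosphorylation of biotinylated GST-cJun 1-79 at Ser73 with 10 µM ATP; on the % scale 0 is the no-effect control and ±100 the full control effect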)
In short: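 Kinase buffer: 20 mM Tris-HCl pH 7.6, 10 mM MgCl2, 1 mM DTT, 0.1 mM Na3VO4, 0.01% Tween-20; ATP 10 uM. Substrate biotin-GST-cJun(1-79), enzyme from activated HepG2 lysates. Detection by Ser73 phospho-antibody AlphaScreen.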

[8] = molecular target: 3',5'-cyclic-AMP phosphodiesterase 4B (Homo sapiens) (UniProt Q07343); assay: qHTS Assay for Inhibitors of PDE-IV (AID 607; active means well fitted activation curve with a large enough effect in the main read-out, with a control signal flat, not every such curve was filed as active; further: % of control where 0% means no effect)
Sequence of 3',5'-cyclic-AMP phosphodiesterase 4B (Homo sapiens) (Q07343 whole entry, looked up): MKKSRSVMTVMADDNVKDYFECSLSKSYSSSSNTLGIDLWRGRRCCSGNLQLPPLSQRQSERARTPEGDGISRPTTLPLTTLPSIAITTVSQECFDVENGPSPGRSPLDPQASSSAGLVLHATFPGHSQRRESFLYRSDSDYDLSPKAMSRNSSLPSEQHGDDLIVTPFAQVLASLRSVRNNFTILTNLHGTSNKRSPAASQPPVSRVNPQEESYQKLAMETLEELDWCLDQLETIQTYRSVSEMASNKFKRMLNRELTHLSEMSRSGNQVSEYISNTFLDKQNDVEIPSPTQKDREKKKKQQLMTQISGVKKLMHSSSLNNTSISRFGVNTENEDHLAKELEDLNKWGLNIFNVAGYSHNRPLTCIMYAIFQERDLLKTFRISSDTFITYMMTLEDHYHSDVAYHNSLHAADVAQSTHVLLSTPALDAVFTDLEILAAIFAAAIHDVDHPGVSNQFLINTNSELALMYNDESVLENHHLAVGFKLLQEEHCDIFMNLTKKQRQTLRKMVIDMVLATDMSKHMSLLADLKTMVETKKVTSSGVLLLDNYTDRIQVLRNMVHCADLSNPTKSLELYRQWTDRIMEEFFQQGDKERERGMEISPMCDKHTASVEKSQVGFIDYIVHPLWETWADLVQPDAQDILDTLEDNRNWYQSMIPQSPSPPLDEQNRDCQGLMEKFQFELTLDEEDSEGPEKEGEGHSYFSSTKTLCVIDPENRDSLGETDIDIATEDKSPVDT
In short: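 HEK293 ACTOne cells with CNG channel (1000/well), endogenous PDE4; membrane potential dye, compounds up to 22.9 uM final. Fluorescence Ex 535/Em 590; RO 20-1724 (100 uM final) as reference.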

[9] = qHTS Assay for Lipid Storage Modulators (AID 1519; calls by dose curve); conditions: Drosophila S3 cells, BODIPY lipid droplet/cell ratio, laser cytometry, cells loaded with oleic acid; for activity change, negative = inhibition: at 25.7 µM (top of the series)
In short: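 Cells seeded at 5,000 per well were treated with compounds over a concentration series and loaded with oleic acid (400 uM, as added). Lipid droplet fluorescence (488 nm excitation, 500-530 nm channel) was read by laser-scanning cytometry and normalized to 20 uM Triacsin C.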

[10] = molecular target: ATP-dependent 6-phosphofructokinase (Trypanosoma brucei brucei) (UniProt O15648); assay: qHTS Assay to Find Inhibitors of T. brucei phosphofructokinase: hit validation (AID 492961)
Sequence of ATP-dependent 6-phosphofructokinase (Trypanosoma brucei brucei) (O15648 whole entry, looked up): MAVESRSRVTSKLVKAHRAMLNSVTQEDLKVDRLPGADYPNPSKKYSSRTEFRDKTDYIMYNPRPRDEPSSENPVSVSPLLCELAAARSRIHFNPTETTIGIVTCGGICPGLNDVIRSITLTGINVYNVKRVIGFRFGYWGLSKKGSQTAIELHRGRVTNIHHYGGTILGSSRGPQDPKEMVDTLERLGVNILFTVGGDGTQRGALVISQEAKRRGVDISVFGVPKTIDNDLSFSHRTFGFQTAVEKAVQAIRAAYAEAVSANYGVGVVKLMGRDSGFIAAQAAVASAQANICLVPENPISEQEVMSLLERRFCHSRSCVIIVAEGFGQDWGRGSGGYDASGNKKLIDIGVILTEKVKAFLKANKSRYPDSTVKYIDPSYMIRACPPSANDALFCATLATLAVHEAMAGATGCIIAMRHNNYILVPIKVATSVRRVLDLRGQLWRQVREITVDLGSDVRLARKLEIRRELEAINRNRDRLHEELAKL
In short: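 ADP-Glo luminescence read-out of ADP formed by 1.25 nM PFK from 0.1 mM ATP and 0.5 mM F6P (TEA pH 8.0, 45 min, RT). Compounds titrated; activity normalized to no-enzyme and full-enzyme controls.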

[11] = molecular target: Luciferin 4-monooxygenase (Photinus pyralis) (UniProt P08659); assay: Biochemical firefly luciferase enzyme assay for NPC (AID 624030);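 further: purified P. pyralis luciferase at 10 nM with luciferin and ATP substrate; 0% = DMSO and -100% = full luciferase inhibition by PTC124 control; nearly all actives have a fitted effect of over 70% in size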
Sequence of Luciferin 4-monooxygenase (Photinus pyralis) (P08659 whole entry, looked up): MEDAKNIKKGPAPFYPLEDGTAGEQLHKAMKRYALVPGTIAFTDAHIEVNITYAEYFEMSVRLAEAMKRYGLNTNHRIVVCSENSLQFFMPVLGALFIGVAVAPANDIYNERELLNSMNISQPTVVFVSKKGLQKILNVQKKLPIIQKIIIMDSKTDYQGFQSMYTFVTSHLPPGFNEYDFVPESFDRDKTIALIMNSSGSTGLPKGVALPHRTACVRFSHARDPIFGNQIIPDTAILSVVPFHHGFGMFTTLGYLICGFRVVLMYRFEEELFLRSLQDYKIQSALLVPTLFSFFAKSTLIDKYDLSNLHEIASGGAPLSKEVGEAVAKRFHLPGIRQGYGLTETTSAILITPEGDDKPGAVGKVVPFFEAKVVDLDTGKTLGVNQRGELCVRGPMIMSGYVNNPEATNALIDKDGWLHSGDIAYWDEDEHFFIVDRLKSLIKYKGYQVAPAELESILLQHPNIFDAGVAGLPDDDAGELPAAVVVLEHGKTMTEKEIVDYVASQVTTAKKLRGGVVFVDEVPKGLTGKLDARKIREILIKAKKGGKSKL
In short: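 Direct inhibition of firefly luciferase enzyme (10 nM final, 50 mM Tris Acetate) assessed by luminescence within 5 minutes. Percent activity scaled between DMSO and PTC124 positive control, with concentration-effect curves classified by fit quality and response.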

[12] = qHTS profiling for inhibitors of Plasmodium falciparum proliferation (AID 504749);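 further: 0% = DMSO vehicle and full inhibition = artemisinin control; nearly all actives have a fitted effect of over 60% in size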; conditions: P. falciparum in erythrocytes, SYBR Green DNA, 72 h, at 12.8 µM (top of the series)
In short: (§1)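 In a 72 h erythrocytic culture (37 C, humidified, 5% CO2) at 2.5% hematocrit and 0.3% starting parasitemia, compounds were tested; SYBR Green I in detergent lysis buffer stained parasite DNA overnight.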

[13] = test system: C2A; assay: as above; conditions: P. falciparum in erythrocytes, SYBR Green DNA, 72 h; series mostly up to 28.7 µM
In short: as §1

[14] = test system: CP192; assay: as above; conditions: P. falciparum in erythrocytes, SYBR Green DNA, 72 h; series mostly up to 28.7 µM
In short: as §1

[15] = test system: CP211; assay: as above; conditions: P. falciparum in erythrocytes, SYBR Green DNA, 72 h; series mostly up to 28.7 µM
In short: as §1

[16] = test system: CP266; assay: as above; conditions: P. falciparum in erythrocytes, SYBR Green DNA, 72 h; series mostly up to 12.8 µM
In short: as §1

[17] = test system: CP315; assay: as above; conditions: P. falciparum in erythrocytes, SYBR Green DNA, 72 h; series mostly up to 28.7 µM
In short: as §1

[18] = test system: CP329; assay: as above; conditions: P. falciparum in erythrocytes, SYBR Green DNA, 72 h; series mostly up to 28.7 µM
In short: as §1

[19] = test system: FAB9; assay: as above; conditions: P. falciparum in erythrocytes, SYBR Green DNA, 72 h; series mostly up to 28.7 µM
In short: as §1

[20] = molecular target: Ubiquitin carboxyl-terminal hydrolase 1 (Homo sapiens) (UniProt O94782); assay: Inhibitors of USP1/UAF1: Pilot qHTS (AID 504865);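 further: rhodamine fluorescence freed from ubiquitin-rhodamine substrate followed over time; top concentration of the series differs between compounds; on the % scale 0 is the no-effect control and ±100 the full control effect; nearly all actives have a fitted effect of over 35% in size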
Sequence of Ubiquitin carboxyl-terminal hydrolase 1 (Homo sapiens) (O94782 whole entry, looked up): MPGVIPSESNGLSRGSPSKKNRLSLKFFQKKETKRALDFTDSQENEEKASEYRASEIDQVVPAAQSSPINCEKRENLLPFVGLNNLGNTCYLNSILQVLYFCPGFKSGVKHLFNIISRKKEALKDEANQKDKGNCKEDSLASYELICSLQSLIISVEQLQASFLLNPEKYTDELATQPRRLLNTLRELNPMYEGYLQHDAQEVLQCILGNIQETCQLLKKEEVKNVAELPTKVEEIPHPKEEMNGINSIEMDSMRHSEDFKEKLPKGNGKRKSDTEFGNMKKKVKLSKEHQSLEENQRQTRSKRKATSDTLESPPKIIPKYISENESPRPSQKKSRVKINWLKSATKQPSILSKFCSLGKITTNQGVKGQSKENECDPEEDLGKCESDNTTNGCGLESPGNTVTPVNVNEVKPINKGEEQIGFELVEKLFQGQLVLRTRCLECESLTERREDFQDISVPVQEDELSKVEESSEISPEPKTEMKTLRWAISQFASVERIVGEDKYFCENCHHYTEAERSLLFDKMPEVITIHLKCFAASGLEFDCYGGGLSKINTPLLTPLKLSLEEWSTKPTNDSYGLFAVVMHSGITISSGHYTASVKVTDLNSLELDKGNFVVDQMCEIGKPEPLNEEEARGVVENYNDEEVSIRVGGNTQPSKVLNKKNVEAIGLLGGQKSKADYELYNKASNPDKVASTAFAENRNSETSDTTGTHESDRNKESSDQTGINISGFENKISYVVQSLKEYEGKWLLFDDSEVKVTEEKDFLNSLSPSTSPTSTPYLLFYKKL
In short: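 1nM USP1/UAF1 + cpd, 15 min RT; start w/ Ub-Rho 150nM final; kinetic FL 480/540 nm, 6 reads q60 s. Buffer 50mM HEPES pH 7.8, 0.5mM EDTA, 1mM TCEP, 0.01% Tween-20, 0.1 mg/ml BSA.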

[21] = measured here: cell count channel max response
[22] = measured here: lipid channel max response

CC[C@@H]1[C@@H]2C[C@H]3[C@H]4N(C)c5ccccc5[C@@]45C[C@@H]([C@@H]2[C@@H]5O)N3[C@H]1O
1.73%: max response [9, 21]
1.93%: max response [9, 22]
inactive: outcome [1] | Potency [2] | activity change, negative = inhibition [3] -7.21% | outcome [4] | Potency [5] > 20.6 µM | Potency [6] > 20.6 µM | outcome [7] | Potency [8] | activity change, negative = inhibition [9] -1.86% | Potency [10] | Potency [11] | activity, negative = inhibition ([12]; parasite line A) -1.56% | activity, negative = inhibition ([12]; parasite line B) 7.76% | Potency [13] | Potency [14] | Potency [15] | Potency [16] | Potency [17] | Potency [18] | Potency [19]

CC(=O)O[C@H]1CC[C@@]2(C)C(=CC[C@@H]3[C@H]2CC[C@]2(C)C(=O)CC[C@H]32)C1
-12.6%: max response [9, 22]
inactive: outcome [1] | Potency [2] | activity change, negative = inhibition [3] -13.7% | outcome [4] | Potency [5] > 20.6 µM | Potency [6] > 20.6 µM | outcome [7] | Potency [8] | activity change, negative = inhibition [9] -0.861% | Potency [10] | Potency [11] | activity, negative = inhibition ([12]; parasite line A) 8.47% | activity, negative = inhibition ([12]; parasite line B) 10.9% | Potency [13] | Potency [14] | Potency [15] | Potency [16] | Potency [17] | Potency [18] | Potency [19]
-9.47%: max response [9, 21]

C=C1[C@@H]2CC[C@H]3[C@@]4(C)C[C@@H](O[C@@H]5O[C@H](CO)[C@H](OS(=O)(=O)O)[C@@H](OS(=O)(=O)O)[C@@H]5OC(=O)CC(C)C)C[C@@H](C(=O)O)[C@H]4CC[C@@]3(C2)[C@H]1O
-23.7%: max response [9, 21]
-28.9%: max response [9, 22]
inactive: outcome [1] | Potency [2] | activity change, negative = inhibition [3] 13.2% | outcome [4] | Potency [5] > 20.6 µM | Potency [6] > 20.6 µM | outcome [7] | Potency [8] | activity change, negative = inhibition [9] -6.46% | Potency [20]

C=C[C@H]1CN2CC[C@@H]1C[C@H]2[C@@H](O)c1ccnc2ccccc12
6.74% and -12.1%: max response [9, 22]
inactive: outcome [1] | Potency [2] | activity change, negative = inhibition [3] -25.9% | outcome [4] | Potency [5] > 20.6 µM | Potency [6] > 20.6 µM | outcome [7] | Potency [8] | activity change, negative = inhibition [9] -1.72% and -4.09% | Potency [20]
9.79% and -10.1%: max response [9, 21]

CCN1C[C@]2(C)CC[C@H](OC)[C@@]34[C@@H]2[C@H](OC(C)=O)[C@]2(OCO[C@@]25C[C@@H](OC)[C@@H]2C[C@@]3(O)[C@H]5[C@@H]2OC)[C@H]14
inactive: outcome [1] | Potency [2] | activity change, negative = inhibition [3] -4.41% | outcome [4] | Potency [5] > 20.6 µM | Potency [6] > 20.6 µM | outcome [7] | activity change, negative = inhibition [9] -1.59% | Potency [20]
0.99%: max response [9, 22]
-0.005%: max response [9, 21]
